The results in this text go back to PubChem BioAssay (NCATS).

Values joined by “and” are separate entries in the source; they are usually repeats but may differ in a detail not shown here. Equal entries are not always repeated. Results filed as inconclusive are left out. A call without a number means that no potency is given here. Values without a mark were called inactive. Active and inactive are the calls of the source. Calls follow the shape of the dose curve; as a rule, active = well fitted cell-killing curve with a large enough effect; inconclusive = small, poorly fitted or top-dose-only effect; inactive = no such curve, though single readings can be large or run the other way.
Potency is read from the fitted curve at half-maximal effect.

The nature of the assay: qHTS of pediatric cancer cell lines to identify multiple opportunities for drug repurposing: Primary screen for Rh30 cells (AID 1347107). Also: nearly all actives have a fitted effect of over 75% in size. To be noted: Rh30 rhabdomyosarcoma viability, CellTiter-Glo luminescence, 48 h; series mostly up to 46 µM; activity change, negative = cytotoxic: at the top concentration. The source says: Drug repurposing or repositioning has been offered as a strategy for drug development in oncology programs. This approach has special potential for childhood cancers and other rare or orphan diseases, where the expected return on new drug development has been a disincentive to pharmaceuticals.
In this project we exploit the poly-pharmacology of drugs to discover new indications via phenotypic screening of a panel of 19 well-characterized cell lines derived from solid tumors seen in children and adolescents. The goal is to identify approved drugs with previously unrecognized anticancer properties that has the potential to reveal new mechanisms and biological processes involved in carcinogenesis or drug resistance. We employed a titration-based paradigm (quantitative high-throughput screening or qHTS), where all compounds were tested at multiple concentrations for their effect on cell viability. Concentration-response curves (CRCs) were derived directly from the primary screen, and both potency and efficacy values were used to identify compounds with robust bioactivity profiles. We screened the NIH Chemical Genomics Center (NCGC) Pharmaceutical Collection (NPC) and Mechanism Interrogation Plate (MIPE) small molecule collections of approved and investigational compounds against these cell lines; and measured metabolically active cells after 48 hours of compound treatment as a proxy for cell viability.
Assay Submitter: Nathalia J. Martinez, National Center for Advancing Translational Sciences, National Institutes of Health, Rockville, MD, USA; email: natalia.martinez@nih.gov
[1] Shen, M et al. Quantitative high-throughput phenotypic screening of pediatric cancer cell lines identifies multiple opportunities for drug repurposing. Oncotarget 2017 Dec 19;9(4):4758-4772. PMID 29435139.
The cells were obtained from University of North Carolina (UNC), Pediatric Preclinical Testing Program (PPT), and Coriell Institute (CI).
qHTS cell viability assay:
Cells were assayed in growth media at a density of 500-1,000 cells/well. Five microliters of cells were dispensed into 1,536-well, white, solid-bottom, TC-treated plates (Greiner Bio One) using a multidrop dispenser and incubated at 37 degrees C, 5% CO2, under a humidified atmosphere for 5 hours. Twenty-three nanoliters of compounds and controls (neutral control DMSO or positive control bortezomib at final concentration of 2.3 µM) were subsequently transferred by Kalypsys pintool. For primary screens, the MIPE collection was tested at 11-point dilutions (final concentrations range from 0.78 nM to 46 µM) and the NPC collection at 8-point dilutions (final concentrations range from 0.59 nM to 46 µM). Compounds tested in follow-up screens were assayed at 11-point dilutions. Cells were incubated for 48 hours, followed by addition of 3 µL of CellTiter-Glo (Promega). After a 15 min incubation at room temperature, samples were analyzed for luminescence intensity using a ViewLux High-throughput CCD imager equipped with clear filters.
A general note: Quantitative high-throughput screening tests each substance at several concentrations.
With `CCn1cc(C(=O)O)c(=O)c2cc(F)c(N3CCNCC3)nc21`, the Potency entry is “inactive”.
On to `CCCCS(=N)(=O)CCC(N)C(=O)O` (stereo not given), for which the “activity change, negative = cytotoxic” value is 16.7%.
`COc1cc2ncnc(Nc3cccc(Cl)c3)c2cc1OC`: the “activity change, negative = cytotoxic” value is -4.03%.
As for `CC(=O)CC(c1ccccc1)c1c(O)c2ccccc2oc1=O` (stereo not given), the Potency result was “inactive”.
For `COC(=O)Nc1nc2ccc(S(=O)c3ccccc3)cc2[nH]1` (stereo not given), the Potency result is “inactive”.
As to `C[C@@H]1CN(c2c(F)c(N)c3c(=O)c(C(=O)O)cn(C4CC4)c3c2F)C[C@H](C)N1`, the Potency entry is “inactive”.
For `Nc1nc(F)nc2c1ncn2[C@@H]1O[C@H](CO)[C@@H](O)[C@@H]1O`, the “activity change, negative = cytotoxic” value is -6.41%.
For `Nc1nc(N)nc(-c2cc(Cl)ccc2Cl)n1`, the Potency entry is “inactive”.
In the case of `CCc1cc(C(N)=S)ccn1`, the Potency entry is “inactive”.
Still for that read-out and setting: as for `CN(C)c1ccc(C(=C2C=CC(=[N+](C)C)C=C2)c2ccc(N(C)C)cc2)cc1`, the figure is 11.9 µM (active) and 5.9 µM (active).
With `OC(Cn1cncn1)(Cn1cncn1)c1ccc(F)cc1F`, the Potency result is “inactive”.
On the same count and under the same terms, to `CC[C@H](NC(C)C)[C@H](O)c1ccc(O)c2[nH]c(=O)ccc12` belongs “inactive”.
On the same count and under the same terms, to `CCCN[C@H]1CCc2nc(N)sc2C1` belongs “inactive”; to `NNC(=O)c1ccncc1`, “inactive”; to `CCN(C)C(=O)Oc1cccc([C@H](C)N(C)C)c1`, “inactive”.
Same read-out and setting: as for `C[C@@H](CN1CC(=O)NC(=O)C1)N1CC(=O)NC(=O)C1`, the entry is “inactive”.
On to `C[C@]12C=CC(=O)C=C1CC[C@@H]1[C@@H]2C(=O)C[C@@]2(C)[C@H]1CC[C@]2(O)C(=O)CO`, for which the Potency entry was “inactive”.
With `CCn1cc(C(=O)O)c(=O)c2cc(F)c(N3CCNCC3)cc21`, the Potency result is “inactive”.
Take `CNS(=O)(=O)Cc1ccc2[nH]cc(CCN(C)C)c2c1`: the Potency entry was “inactive”.
`CC(C)(C)NC(=O)[C@H]1CC[C@H]2[C@@H]3CC[C@H]4NC(=O)C=C[C@]4(C)[C@H]3CC[C@]12C`: the “activity change, negative = cytotoxic” value is 5.07%.
As for `CO[C@@H]1[C@@H](OC(N)=O)[C@@H](O)[C@H](Oc2ccc3c(O)c(NC(=O)c4ccc(O)c(CC=C(C)C)c4)c(=O)oc3c2C)OC1(C)C`, the Potency entry was “inactive”.
On the same count and under the same terms, to `CCOCC(O)COc1ccc(NC(=O)CC[S+](C)C)cc1` (stereo not given) belongs “inactive”; to `CN1CCN(c2c(F)cc3c(=O)c(C(=O)O)cn4c3c2OCN4C)CC1`, “inactive”; to `CS(=O)(=O)c1ccc([C@@H](O)[C@@H](CO)NC(=O)C(Cl)Cl)cc1`, “inactive”.
Same read-out and setting: as for `Cc1nnc(C(=O)NC(C)(C)c2nc(C(=O)NCc3ccc(F)cc3)c(O)c(=O)n2C)o1`, the entry is “inactive”.
Take `Cn1nnc2c(C(N)=O)ncn2c1=O`: the Potency result is “inactive”.
On to `NC(=O)c1cccc(N)c1`, for which the “activity change, negative = cytotoxic” value is 11%.
For the molecule `CN(C)CCc1c[nH]c2ccc(CS(=O)(=O)N3CCCC3)cc12`, the Potency entry was “inactive”.
With `C1CCC(C(CC2CCCCN2)C2CCCCC2)CC1` (stereo not given), the “activity change, negative = cytotoxic” value is 14.8%.
`CC1=C(C(=O)O)N2C(=O)[C@@H](NC(=O)C(N)c3ccccc3)[C@H]2SC1` (stereo not given in full): the “activity change, negative = cytotoxic” value was 17.2%.
`O=C(N[C@H](CO)[C@H](O)c1ccc([N+](=O)[O-])cc1)C(Cl)Cl`: the Potency result was “inactive”.
For `O=C(O)c1ccc(-n2nc(-c3ccccc3O)nc2-c2ccccc2O)cc1`, the “activity change, negative = cytotoxic” value was 0.643%.
Consider `COc1nc(N)nc2c1ncn2[C@@H]1O[C@H](CO)[C@@H](O)[C@@H]1O`, for which the Potency entry was “inactive”.
As to `S=P(N1CC1)(N1CC1)N1CC1`, the “activity change, negative = cytotoxic” value was 23.1% [at 92.7 µM].
For the molecule `CC(C)NCC(O)c1ccc(NS(C)(=O)=O)cc1` (stereo not given), the “activity change, negative = cytotoxic” value is 4.47%.
`COc1ccc(C(=O)CC(=O)c2ccc(C(C)(C)C)cc2)cc1`: the “activity change, negative = cytotoxic” value is 13.4%.
On to `CCC(C)(C)c1ccc(CC(C)CN2C[C@@H](C)O[C@@H](C)C2)cc1` (stereo not given in full), for which the Potency result was “inactive”.
For `CC(C(=O)O)c1ccc2c(c1)CC(=O)c1ccccc1S2` (stereo not given), the Potency entry was “inactive”.
In the case of `Nc1ccc(S(=O)(=O)Nc2ccccn2)cc1`, the Potency entry was “inactive”.
As to `CCOC(=O)c1ccc(OC(=O)CCCCCN=C(N)N)cc1`, the Potency result was “inactive”.
